# Experimental data as given in article PMC4336329 (PLoS ONE, 2015).
# Hit rate of the full screen: of about 310,000 compounds, about 14,000 (4.5%) showed an effect of 50% or more. Effects have a minus sign here. The sample as a whole holds a higher share of strong results than the screen did.
# Molecular target: human ether-à-go-go-related gene (hERG) potassium channel (human, UniProt Q12809)
# Test: primary screen, population patch clamp on CHO cells stably expressing hERG; higher = less effect of the substance
# 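Note: peak tail current of the secondary pulse compared with the same well before compound.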
# Chain of human ether-à-go-go-related gene (hERG) potassium channel (Q12809 whole entry, looked up): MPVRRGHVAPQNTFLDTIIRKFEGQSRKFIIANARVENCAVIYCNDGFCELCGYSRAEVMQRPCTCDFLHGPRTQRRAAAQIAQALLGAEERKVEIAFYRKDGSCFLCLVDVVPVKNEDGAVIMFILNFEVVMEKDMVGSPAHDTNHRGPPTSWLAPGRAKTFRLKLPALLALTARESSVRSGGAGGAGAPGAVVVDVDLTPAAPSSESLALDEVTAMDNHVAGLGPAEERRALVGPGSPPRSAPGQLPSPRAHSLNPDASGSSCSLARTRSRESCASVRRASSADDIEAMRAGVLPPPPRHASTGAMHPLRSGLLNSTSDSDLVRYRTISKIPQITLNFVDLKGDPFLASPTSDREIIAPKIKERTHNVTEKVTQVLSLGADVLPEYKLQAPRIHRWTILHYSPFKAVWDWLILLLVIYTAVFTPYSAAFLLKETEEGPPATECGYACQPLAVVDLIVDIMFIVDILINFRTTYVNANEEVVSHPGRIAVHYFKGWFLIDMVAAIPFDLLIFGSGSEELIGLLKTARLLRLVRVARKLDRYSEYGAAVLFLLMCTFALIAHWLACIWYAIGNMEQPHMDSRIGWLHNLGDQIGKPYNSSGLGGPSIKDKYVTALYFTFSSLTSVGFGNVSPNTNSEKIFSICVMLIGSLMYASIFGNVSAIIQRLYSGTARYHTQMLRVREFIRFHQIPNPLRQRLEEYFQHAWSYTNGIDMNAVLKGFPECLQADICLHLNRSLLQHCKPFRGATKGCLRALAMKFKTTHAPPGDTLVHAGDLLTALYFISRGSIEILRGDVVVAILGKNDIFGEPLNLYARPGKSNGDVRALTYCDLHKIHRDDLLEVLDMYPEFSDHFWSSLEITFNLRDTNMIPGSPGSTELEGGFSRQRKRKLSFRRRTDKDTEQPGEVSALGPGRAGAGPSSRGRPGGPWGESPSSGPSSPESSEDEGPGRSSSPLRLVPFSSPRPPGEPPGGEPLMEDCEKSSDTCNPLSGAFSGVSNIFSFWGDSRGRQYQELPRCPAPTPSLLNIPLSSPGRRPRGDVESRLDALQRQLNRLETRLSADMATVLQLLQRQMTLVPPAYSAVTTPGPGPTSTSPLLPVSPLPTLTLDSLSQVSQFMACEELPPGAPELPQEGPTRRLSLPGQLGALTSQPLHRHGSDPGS
row,SMILES,"hERG current change (%, negative = inhibition) at 10uM"
1,Cl.NNc1nc(-c2ccccc2)cs1,29.7%
2,CN(C)c1ccc(C(=S)N2CCN(c3ccc([N+](=O)[O-])cc3)CC2)cc1,-18.7%
3,CCc1nc(Nc2ccccc2)c2oc3ccccc3c2n1.Cl,-5.28%
4,CN(C(=O)CO/N=C/c1ccc(OC(F)F)cc1)C1CCS(=O)(=O)C1 (stereo not shown),-59.2%
5,CCOC(=O)c1c(NC(=O)CSc2nnc(-c3cccnc3)n2Cc2ccco2)sc(C)c1C,-24.7%
6,COC(=O)c1ccc(C(=O)OC)c(NC(=S)N2CCN(C)CC2)c1,20.4%
7,O=C(O)c1cnc(-c2ccccc2)nc1Sc1cccc(Cl)c1,26.7%
8,NC(=O)c1ccccc1NC(=O)CN1CCCCCC1,11.1%
9,CCCCn1c(N)c(N(CCOC)C(=O)CSCc2c(C)noc2C)c(=O)[nH]c1=O,17.1%
10,O=C1N(Cc2cccnc2)C[C@@H]2C[C@@H](c3ccc(C(F)(F)F)cc3)N3CCC[C@@]123,-53.9%
11,C=CCc1ccc(OCCCCOc2ccc(C(=O)O)cc2)c(OC)c1,14%
12,COc1cc(C(=O)N/N=C/c2ccc(OC(=O)c3ccccc3Cl)cc2)ccc1O,-10.5%
13,COc1cccc(C(=O)C2CCCN(C3CCOCC3)C2)c1 (stereo not shown),-50.4%
14,COS(=O)(=O)[O-].C[N+]1(C)CCC(=C(c2ccccc2)c2ccccc2)CC1,-71%
15,CC(C)CNC(C(=O)Nc1ccc([N+](=O)[O-])cc1Br)c1ccccc1.O=C(O)C(=O)O (stereo not shown),-9.16%
16,CCCCCCn1c(SCCC)nc2c1c(=O)[nH]c(=O)n2C,-9.85%
17,CCCCC[C@H]1CN(Cc2ccccc2)C(=O)[C@@H]1CC(=O)NCc1ccccc1,-65.8%
18,Cc1cccnc1NC(=O)C1CCN(S(=O)(=O)c2cccs2)CC1,-6.07%
19,CCn1nc(C)c(CNC(=O)CC2C(=O)NCCN2CC(C)(C)C)c1C (stereo not shown),9.14%
20,COCCn1c(SCc2cc(=O)n3cc(C)ccc3n2)nc2ccccc2c1=O,13.7%
21,Cc1nc2ccc([N+](=O)[O-])cc2c(=O)n1Cc1ccc(F)cc1,-26.2%

row,SMILES,"hERG current change (%, negative = inhibition) at 10uM"
1,Cc1ccc(S(=O)(=O)N2CCN(c3nc(CN4CCCC4)nc4sc(C)c(C)c34)CC2)cc1,-77.7%
2,c1csc(-c2nn3c(Cn4nnc5ccccc54)nnc3s2)c1,16.6%
3,OC(COc1ccccc1)CN(Cc1ccccc1)CC(O)COc1ccccc1 (stereo not shown),-9.08%
4,NC(=S)/N=C/c1c(O)[nH]c(=O)[nH]c1=O,12.5%
5,COc1ccc(C[C@H]2CN3C(=NC[C@@H]3C(C)C)N2C[C@H](C)NC(=O)c2ccc(C)c(Br)c2)cc1,-74.5%
6,Cc1cccc(NC(=O)C2CCN(C(=O)c3ccc(F)cc3)CC2)n1,-0.274%
7,Cc1cc(N2CCN(C)CC2)nc2ccc(NC(=S)NCCCN3CCc4ccccc4C3)cc12,-26.5%
8,O=C(c1sccc1Br)N1CCN(Cc2ccc3c(c2)OCO3)CC1,-11%
9,COc1ccccc1OCC(=O)N1CCC2(CC1)CC(=O)c1ccccc1O2,-40.2%
10,CC1CCN(S(=O)(=O)c2ccc3c(c2)c(=O)c(C(=O)N2CCOCC2)cn3C)CC1,13.5%
11,O=C(Nc1nccs1)c1ccc(COc2ccccc2)o1,15.6%
12,O=c1[nH]c(CN2CCN(S(=O)(=O)c3ccc4ccccc4c3)CC2)nc2ccccc12,2.03%
13,O=C(c1ccc(Cl)c(S(=O)(=O)N2CCOCC2)c1)N1CCN(Cc2ccccc2)CC1,-25.3%
14,COc1ccc(OC)c(S(=O)(=O)Nc2c(NC3CCCCC3)c3ccccc3oc2=O)c1,-54.1%
15,CC(C)n1c(SCC(=O)N2CCCC2)nc2c1c(=O)n(C)c(=O)n2C,-5.03%
16,Cc1ccc(N2CCN(c3ccc(NC(=O)CCC(=O)O)cc3)CC2)cc1,19.6%
17,COc1ccc(C(=O)NC(C)c2ccc(-n3ccnc3)cc2)c(OC)c1OC (stereo not shown),-53.1%
18,Cc1[nH]nc(-c2ccc(OCc3cnn(-c4ccccc4)c3)c(C)c2O)c1Oc1ccccc1,12%
19,CCOC(=O)C1C(=O)NC(c2ccccc2)=NC1c1ccc(OC)cc1 (stereo not shown),-12.2%
20,CCN1CCCC1CNC(=O)c1csc2c1CCCC2 (stereo not shown),-38.9%
21,CCN1CC(CN(C)Cc2cn(-c3cccc(C)c3)nc2-c2cccc(F)c2)CC1=O (stereo not shown),-31.7%

row,SMILES,"hERG current change (%, negative = inhibition) at 10uM"
1,COc1ccc(OC)c(S(=O)(=O)N2CCN(c3ccccn3)CC2)c1,-12.5%
2,CSc1ccc(C2Nc3ccccc3-c3cc(C)nn32)cc1 (stereo not shown),-3.75%
3,Cc1ccc(SCCNS(=O)(=O)c2ccc3c(c2)OCCO3)cc1,2.17%
4,COCCn1c(-c2ccc(C#N)cc2)nc2c1c(=O)[nH]c(=O)n2Cc1ccccc1,-33.9%
5,Cc1ccc(Sc2ncnc3onc(C)c23)cc1,4.79%
6,Cl.NC(N)=Nc1nc(-c2ccccc2)c2cc(Cl)ccc2n1,-67.9%
7,CCOCCn1c(CN2CCCC(C)C2)nc2c1c(=O)n(C)c(=O)n2C (stereo not shown),11.7%
8,N#Cc1ccc(CSc2nnc(-c3c[nH]c4ccccc34)n2-c2ccccc2)cc1,5.38%
9,COCCCNC(=O)c1ccc2c(=O)n(Cc3ccccc3OC)c(=S)[nH]c2c1,6.43%
10,Cc1ccc(-c2cc(-c3ccccc3Cl)c(C#N)c(N)n2)o1,3.05%
11,COCCn1c(SCC(=O)N2CCCc3ccccc32)nc2ccccc2c1=O,-72.6%
12,Cn1c(=O)c2c([nH]c(=S)n2Cc2ccc(Cl)cc2)n(C)c1=O,17%
13,O=C(CCn1cccc1)Nc1cccc(F)c1,0.101%
14,COC(=O)c1ccc(CN2CCC(CO)(Cc3cccc(OC)c3)CC2)cc1,-66.1%
15,O=C(CN1CCN(C(=O)C2CCCO2)CC1)Nc1cc(C(F)(F)F)ccc1Cl (stereo not shown),-45.8%
16,CCN1CCN(CC(O)COCC2COc3ccccc3O2)CC1.Cl (stereo not shown),-4.69%
17,COCOc1cc(O)c(C(=O)/C=C/c2ccccc2)c(OCOC)c1,4.67%
18,CC(Oc1cccc(Cl)c1)C(=O)Nc1ccccc1N1CCCC1 (stereo not shown),-15.3%
19,CCCCC[C@H]1CN(CCCC)C(=O)[C@@H]1CC(=O)NCc1ccccc1,-73.5%
20,CC(C)(C)c1ccc(C(=O)N2CCNC(=O)C2CC(=O)Nc2ccc(F)cc2)cc1 (stereo not shown),13.9%
21,Cc1cc(=O)[nH]c(COc2ccccc2)n1,17.2%

row,SMILES,"hERG current change (%, negative = inhibition) at 10uM"
1,CCOc1ccccc1NC(=O)c1nnn(CC(=O)Nc2cc(C)cc(C)c2)c1N,15.7%
2,Cn1c(=O)oc2cc(S(=O)(=O)NCCC(=O)N3CCN(c4ccccc4F)CC3)ccc21,-17%
3,CCOC(=O)c1cc(S(=O)(=O)NCCc2ccccc2)cn1C,2.98%
4,COc1ccc(-c2[nH]ncc2Oc2ccccc2OC)c(O)c1,-11.3%
5,CC1CCC(NC(=O)C2CC(=O)N(c3ccc4c(c3)OCCO4)C2)CC1 (stereo not shown),8.92%
6,CCCCC12CN3CCN(CC(C3)/C1=N\NC(=O)c1ccccc1N)C2,-70.8%
7,Cc1ccccc1-c1nc(C#N)c(NCc2ccco2)o1,-57.2%
8,CN(C)CCCNc1oc(/C=C/c2ccccc2)nc1C#N,-32.5%
9,COc1cccc(C(=O)C2CCCN(Cc3c(C)n(C)n(-c4ccccc4)c3=O)C2)c1 (stereo not shown),-21.2%
10,Cc1cc(C)nc(N(C#N)Cc2ccccc2)n1,-4.34%
11,COc1ccc(OC)c(NC(=O)Cn2cnc3c(cnn3-c3ccccc3)c2=O)c1,-12.8%
12,O=C(O)c1cc([N+](=O)[O-])c(NCc2cccnc2)c([N+](=O)[O-])c1,9.52%
13,Cc1ccc(OCCSc2nnc(NC(=O)c3ccco3)s2)cc1,-1.66%
14,CCOC(=O)Nc1ccc(C)cc1NC(=O)OCC,11.7%
15,COc1cccc(CN2CCN(S(=O)(=O)c3ccccc3)CC2)c1OC,-4.11%
16,Cn1c(-c2sc3cc(C(F)(F)F)cnc3c2-c2ccccc2)n[nH]c1=S,20.1%
17,CCCOc1ccc(/C=N/NC(=O)CN2CCCCC2)cc1OCC,-51.4%
18,COc1ccc(-c2nnc(SCC#N)o2)cc1,11.3%
19,Cc1nnc(SC(C)C(=O)Nc2ncc(Cl)cc2Cl)n1Cc1ccccc1 (stereo not shown),-67.8%
